Consider seven compounds from PubChem BioAssay AID488815 (Broad Institute, 2010).

Potency and affinity values are given separately. Records with an inconclusive call do not appear. A call without a number means that no potency is given here. Activity calls are given as the source filed them. How the calls were made is not given here.

In this assay the target is CAAX prenyl protease 1 (Saccharomyces cerevisiae (strain ATCC 204508 / S288c)) (UniProt P47154). The experiment in a line: yeast CAAX protease Ste24 inhibition – biochemical, S. cerevisiae, plate reader, cherry-pick, dose response (AID 488815). As to conditions: series mostly up to 10 µM.
Sequence of CAAX prenyl protease 1 (Saccharomyces cerevisiae (strain ATCC 204508 / S288c)) (P47154 whole entry, looked up): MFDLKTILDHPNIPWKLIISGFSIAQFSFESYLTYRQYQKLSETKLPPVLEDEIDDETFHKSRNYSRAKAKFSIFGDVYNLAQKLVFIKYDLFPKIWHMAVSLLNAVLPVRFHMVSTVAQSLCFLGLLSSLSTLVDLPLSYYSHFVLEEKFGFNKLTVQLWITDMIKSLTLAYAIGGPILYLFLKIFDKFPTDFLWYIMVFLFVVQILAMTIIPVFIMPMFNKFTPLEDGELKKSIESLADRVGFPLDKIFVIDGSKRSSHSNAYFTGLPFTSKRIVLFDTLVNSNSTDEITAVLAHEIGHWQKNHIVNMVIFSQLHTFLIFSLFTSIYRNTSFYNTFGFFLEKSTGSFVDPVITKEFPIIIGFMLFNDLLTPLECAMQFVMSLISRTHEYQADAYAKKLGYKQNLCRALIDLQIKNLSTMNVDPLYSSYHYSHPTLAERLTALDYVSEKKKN
Turning to `Cc1ccnc(-n2c(-c3ccco3)nc3ccccc3c2=O)c1`, the compound was classed as inactive.
The same measure for `CN1CCN(c2ccc([N+](=O)[O-])c(Sc3nncn3C)c2)CC1`: “inactive”.
As for `CC(C)OCCCNC(=O)c1c(N)n(CC2CCCO2)c2nc3ccccc3nc12` (configuration not stated), the compound was classed as inactive.
For `c1ccc(CCCN2CCN(CCOC(c3ccccc3)c3ccccc3)CC2)cc1`, the outcome was inactive.
`C=CCn1c(O)c(C(CC)=Nc2ccc(N(CC)CC)cc2)c(=O)[nH]c1=O`: the call was inactive.
The entry for `CCOC(=O)[C@@H]1[C@H]2COc3ccc(Br)cc3[C@@H]2N2C(=O)N(c3cccc(C)c3)C(=O)[C@]12C` is “inactive”; for `O=[N+]([O-])c1ccc(C[n+]2c(-c3ccccc3)cc(-c3ccccc3)cc2-c2ccccc2)cc1` it is “inactive”.
